The source made the active and inactive calls.

For experiment [1], the system named is PRMT1 (protein arginine N-methyltransferase 1). The experiment is described as follows: PRMT1 binders on small-molecule microarrays, primary screen, biochemical, small-molecule microarray, 635 nm fluorescence (AID 1088).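 Further: binding of Prmt1 protein to compounds spotted on small-molecule microarray slides.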 To be noted: small-molecule microarray binding, higher = more signal.
The nature of experiment [2]: yeast growth modulation, basal conditions, primary screen, YJM789 clinical isolate, OD600, 24 h (AID 1089).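 Further: growth of clinical yeast isolate S. cerevisiae YJM 789 seeded 1000 cells per well; test concentration not given here.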 The following applies: S. cerevisiae YJM789 growth, higher = more signal, called active from +8 up or from −8 down.
Experiment [3] in a line: fission yeast growth modulation, primary screen, strain 972, OD600, 24 h, no modulator (AID 1090).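 Further: basal condition with compound alone and no growth modifier present; test concentration not given here.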 The following applies: S. pombe 972 growth, higher = more signal, called active from +8 up or from −8 down.
Experiment [4] can be described thus: S. cerevisiae growth modulation with rapamycin, primary screen, strain BY4716, OD600, 96 h (AID 1091). Further: test concentration not given here. The following applies: higher = more signal, called active from +8 up or from −8 down.
Experiment [5] addresses Torsin-1A-interacting protein 2 (Homo sapiens) (UniProt Q8NFQ8). The experiment is described as follows: LULL1 binders on small-molecule microarray, primary screen, cell lysate, human LULL1 lysate, 635/667 nm fluorescence (AID 1092).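 Further: probe is lysate of COS7 cells overexpressing human LULL1; score merges per-feature 667 nm fluorescence with signal-to-noise.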 The following applies: hLULL1 lysate binding, 635 nm fluorescence, higher = more signal.
A short description of experiment [6]: E. coli growth modulation, two-sided OD650, primary screen, E. coli filamentation project, strain DRC41, 24 h (AID 1093).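 Further: MC1000 strain lacking acrAB efflux and sulA so SOS filamentation is blocked; test concentration not given here.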 To be noted: OD650, 24 h, higher = more signal, called active from +8 up or from −8 down.
The nature of experiment [7]: small-molecule microarray binders of probe aLefty2, primary screen, biochemical, biotinylated probe, 635/667 nm fluorescence (AID 1094).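 Further: score merges spot fluorescence near 667 nm with spot signal-to-noise ratio.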 The following applies: higher = more signal.
In experiment [8] the test system is Noggin (protein binding on small-molecule microarray). The experiment is described as follows: Noggin binders on small-molecule microarray, primary screen, biochemical, 635/667 nm fluorescence (AID 1095).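 Further: score merges 667 nm feature fluorescence with signal to noise over triplicate slides.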 To be noted: 635 nm fluorescence, higher = more signal.
For experiment [9], the target named is Neurogenic locus notch homolog protein 3 (Homo sapiens) (UniProt Q9UM47). The experiment is described as follows: NOTCH3 binders on small-molecule microarray, primary screen, biochemical, 635/667 nm fluorescence (AID 1096). The following applies: NOTCH3 binding, 635 nm fluorescence, higher = more signal.
Neurogenic locus notch homolog protein 3 (Homo sapiens), sequence (Q9UM47 whole entry, looked up): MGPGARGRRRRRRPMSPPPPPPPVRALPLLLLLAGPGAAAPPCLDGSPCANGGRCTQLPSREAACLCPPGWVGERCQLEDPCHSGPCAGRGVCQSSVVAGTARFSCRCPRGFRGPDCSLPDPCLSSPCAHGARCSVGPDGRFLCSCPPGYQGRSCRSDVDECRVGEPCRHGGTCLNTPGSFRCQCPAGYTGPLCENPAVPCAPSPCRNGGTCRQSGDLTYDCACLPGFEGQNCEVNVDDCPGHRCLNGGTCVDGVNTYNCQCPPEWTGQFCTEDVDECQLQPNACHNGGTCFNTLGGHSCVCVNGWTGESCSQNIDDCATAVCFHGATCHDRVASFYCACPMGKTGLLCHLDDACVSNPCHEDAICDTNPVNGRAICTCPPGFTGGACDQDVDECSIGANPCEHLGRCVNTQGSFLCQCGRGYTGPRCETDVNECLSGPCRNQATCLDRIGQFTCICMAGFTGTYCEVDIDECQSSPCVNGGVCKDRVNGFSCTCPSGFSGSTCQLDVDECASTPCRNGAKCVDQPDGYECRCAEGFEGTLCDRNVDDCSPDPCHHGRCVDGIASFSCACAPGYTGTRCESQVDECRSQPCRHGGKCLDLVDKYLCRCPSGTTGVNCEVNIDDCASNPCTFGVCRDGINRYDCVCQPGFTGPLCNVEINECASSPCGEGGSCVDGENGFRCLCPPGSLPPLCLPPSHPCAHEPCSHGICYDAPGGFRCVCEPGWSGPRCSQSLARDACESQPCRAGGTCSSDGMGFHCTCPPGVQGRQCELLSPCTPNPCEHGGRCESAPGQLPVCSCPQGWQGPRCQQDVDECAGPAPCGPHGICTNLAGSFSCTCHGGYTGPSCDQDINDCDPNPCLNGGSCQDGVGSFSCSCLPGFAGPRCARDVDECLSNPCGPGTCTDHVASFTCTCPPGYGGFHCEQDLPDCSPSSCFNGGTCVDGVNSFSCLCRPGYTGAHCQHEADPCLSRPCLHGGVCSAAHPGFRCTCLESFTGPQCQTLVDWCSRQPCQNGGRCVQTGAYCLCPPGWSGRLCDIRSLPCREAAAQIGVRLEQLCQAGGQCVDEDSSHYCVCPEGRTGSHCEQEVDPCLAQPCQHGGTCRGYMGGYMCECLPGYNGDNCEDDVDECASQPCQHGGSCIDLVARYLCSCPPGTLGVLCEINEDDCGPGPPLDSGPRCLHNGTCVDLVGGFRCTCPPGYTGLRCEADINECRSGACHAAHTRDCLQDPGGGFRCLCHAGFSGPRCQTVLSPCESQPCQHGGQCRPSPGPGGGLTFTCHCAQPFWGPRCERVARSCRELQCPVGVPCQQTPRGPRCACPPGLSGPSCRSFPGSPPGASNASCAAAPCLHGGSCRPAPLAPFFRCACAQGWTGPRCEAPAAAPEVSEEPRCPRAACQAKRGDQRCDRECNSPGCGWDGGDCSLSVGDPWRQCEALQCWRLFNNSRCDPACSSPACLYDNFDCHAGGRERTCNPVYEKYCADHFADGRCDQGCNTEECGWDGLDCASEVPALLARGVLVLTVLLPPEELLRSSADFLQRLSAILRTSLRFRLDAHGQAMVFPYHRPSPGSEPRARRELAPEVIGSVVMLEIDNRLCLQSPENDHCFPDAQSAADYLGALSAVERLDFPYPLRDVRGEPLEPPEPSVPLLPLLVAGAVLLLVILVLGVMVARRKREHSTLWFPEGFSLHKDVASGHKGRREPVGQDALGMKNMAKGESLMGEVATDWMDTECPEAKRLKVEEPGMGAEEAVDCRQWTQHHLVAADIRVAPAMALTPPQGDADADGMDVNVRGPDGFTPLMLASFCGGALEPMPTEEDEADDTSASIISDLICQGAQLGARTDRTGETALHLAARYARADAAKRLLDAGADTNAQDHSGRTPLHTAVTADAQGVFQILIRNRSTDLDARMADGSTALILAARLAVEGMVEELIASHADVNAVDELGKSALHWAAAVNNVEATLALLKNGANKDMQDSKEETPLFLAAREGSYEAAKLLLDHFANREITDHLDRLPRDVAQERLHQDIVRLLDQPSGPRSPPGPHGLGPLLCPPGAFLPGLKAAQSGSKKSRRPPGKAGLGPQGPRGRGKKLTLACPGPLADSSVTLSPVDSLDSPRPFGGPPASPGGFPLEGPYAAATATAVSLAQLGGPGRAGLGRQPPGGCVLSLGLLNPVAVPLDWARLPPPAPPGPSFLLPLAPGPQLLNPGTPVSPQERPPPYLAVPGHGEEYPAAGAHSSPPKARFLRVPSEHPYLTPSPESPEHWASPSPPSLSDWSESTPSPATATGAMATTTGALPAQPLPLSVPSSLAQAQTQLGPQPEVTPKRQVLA
Experiment [10] in a line: small-molecule microarray binders of probe aEGFR, primary screen, biochemical, biotinylated probe, 635/667 nm fluorescence (AID 1097).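 Further: probe is a biotinylated anti-EGFR antibody binding compounds printed on slides; score combines fluorescence near 667 nm and signal to noise of each spot.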 To be noted: higher = more signal.
Experiment [11] has as its system Plasmodium falciparum Sir2 (PF13_0152, Sir2A). The experiment is described as follows: pfSir2 binders on small-molecule microarrays, primary screen, biochemical, small-molecule microarray, 635 nm fluorescence (AID 1098).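 Further: score merges spot fluorescence intensity with its signal-to-noise ratio.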 To be noted: small-molecule microarray binding, fluorescence 635 nm; higher = more signal.
The nature of experiment [12]: small-molecule microarray binders of probe aDKK1, primary screen, biochemical, biotinylated probe, 635/667 nm fluorescence (AID 1099).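 Further: score merges 667nm spot fluorescence with signal to noise across triplicate slides; reference of the scale not given here.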 The following applies: higher = more signal.
The nature of experiment [13]: small-molecule microarray binders of probe aCHRDL2, primary screen, biochemical, biotinylated probe, 635/667 nm fluorescence (AID 1100). The following applies: higher = more signal.
A short description of experiment [14]: splicing luciferase reporter signal modulators, primary screen, spliceosome inhibition project, cell-based, HEK293, splice +/- reporter (AID 1101).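 Further: HEK293 cells carrying a splicing-competent luciferase reporter gene; test concentration not given here.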 The following applies: luminescence, 24 h, higher = more signal, called active from +8 up or from −8 down.
In experiment [15] the target is Fibroblast growth factor 10 (Homo sapiens) (UniProt O15520). The experiment is described as follows: FGF10 binders on small-molecule microarrays, primary screen, biochemical, small-molecule microarray, 635 nm fluorescence (AID 1102). To be noted: FGF10 binding, fluorescence 635 nm, higher = more signal.
Fibroblast growth factor 10 (Homo sapiens), sequence (O15520 whole entry, looked up): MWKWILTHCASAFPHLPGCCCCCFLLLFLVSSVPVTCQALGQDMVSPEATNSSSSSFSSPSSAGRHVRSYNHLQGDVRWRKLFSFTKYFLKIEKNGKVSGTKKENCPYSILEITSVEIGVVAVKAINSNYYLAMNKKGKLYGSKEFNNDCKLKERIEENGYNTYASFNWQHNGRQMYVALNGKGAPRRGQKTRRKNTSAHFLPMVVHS
Experiment [16] relates to glycogen synthase kinase-3 (GSK3A per assay name; protocol says GSK3B). The experiment is described as follows: GSK3 binders on small-molecule microarrays, primary screen, biochemical, small-molecule microarray, 635 nm fluorescence, GSK3A (AID 1103). Further: the record names both GSK3A and GSK3B. To be noted: small-molecule microarray binding, fluorescence 635 nm; higher = more signal.
Experiment [17] has as its target Epidermal growth factor receptor (Homo sapiens) (UniProt P00533). The experiment is described as follows: EGFR binders on small-molecule microarrays, primary screen, biochemical, small-molecule microarray, 635 nm fluorescence (AID 1104).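 Further: score merges 667 nm emission intensity with spot signal to noise over triplicate slides.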 To be noted: EGFR binding, higher = more signal.
Experiment [18] deals with Follistatin-related protein 3 (Homo sapiens) (UniProt O95633). The experiment is described as follows: FSTL3 binders on small-molecule microarrays, primary screen, biochemical, small-molecule microarray, 635 nm fluorescence (AID 1105).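 Further: score merges emission near 667 nm and signal to noise per printed spot across three slides.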 The following applies: FSTL3 binding, higher = more signal.
Follistatin-related protein 3 (Homo sapiens), sequence (O95633 whole entry, looked up): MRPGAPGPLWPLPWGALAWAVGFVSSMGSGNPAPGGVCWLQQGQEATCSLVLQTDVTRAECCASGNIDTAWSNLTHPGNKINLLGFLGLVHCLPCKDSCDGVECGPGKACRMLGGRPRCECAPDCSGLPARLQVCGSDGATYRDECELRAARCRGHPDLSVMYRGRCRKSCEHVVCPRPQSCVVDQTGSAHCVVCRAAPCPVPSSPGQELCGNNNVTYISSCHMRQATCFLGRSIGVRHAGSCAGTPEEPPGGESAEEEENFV
Experiment [19] concerns the target Dickkopf-related protein 1 (Homo sapiens) (UniProt O94907). The experiment is described as follows: DKK1 binders on small-molecule microarrays, primary screen, biochemical, small-molecule microarray, 635 nm fluorescence scan (AID 1106).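 Further: score merges emission near 667 nm with signal to noise over three replicate slides.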 The following applies: DKK1 binding, higher = more signal.
The test system of experiment [20] is Inhibin beta A chain (activin A). The experiment is described as follows: INHBA (activin A) binders on microarrays, primary screen, biochemical, small-molecule microarray, 635 nm fluorescence scan (AID 1107).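 Further: mouse activin A protein probed at 4.33 µg/mL on printed slides; score merges bound-protein fluorescence near 667 nm with spot signal-to-noise.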 To be noted: small-molecule microarray binding, higher = more signal.

Torsin-1A-interacting protein 2 (Homo sapiens), sequence (Q8NFQ8 whole entry, looked up): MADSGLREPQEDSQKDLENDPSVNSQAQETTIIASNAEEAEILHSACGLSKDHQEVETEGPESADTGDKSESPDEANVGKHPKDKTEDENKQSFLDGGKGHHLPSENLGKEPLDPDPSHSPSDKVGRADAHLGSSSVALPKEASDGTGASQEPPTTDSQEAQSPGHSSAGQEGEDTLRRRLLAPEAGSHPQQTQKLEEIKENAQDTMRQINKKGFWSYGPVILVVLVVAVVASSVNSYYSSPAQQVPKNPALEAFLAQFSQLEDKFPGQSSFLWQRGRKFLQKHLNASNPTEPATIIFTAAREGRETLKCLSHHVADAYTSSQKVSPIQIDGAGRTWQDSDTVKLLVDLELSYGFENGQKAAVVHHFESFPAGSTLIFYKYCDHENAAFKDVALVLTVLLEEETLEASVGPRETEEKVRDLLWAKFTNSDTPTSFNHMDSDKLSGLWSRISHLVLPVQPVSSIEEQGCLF
Epidermal growth factor receptor (Homo sapiens), sequence (P00533 whole entry, looked up): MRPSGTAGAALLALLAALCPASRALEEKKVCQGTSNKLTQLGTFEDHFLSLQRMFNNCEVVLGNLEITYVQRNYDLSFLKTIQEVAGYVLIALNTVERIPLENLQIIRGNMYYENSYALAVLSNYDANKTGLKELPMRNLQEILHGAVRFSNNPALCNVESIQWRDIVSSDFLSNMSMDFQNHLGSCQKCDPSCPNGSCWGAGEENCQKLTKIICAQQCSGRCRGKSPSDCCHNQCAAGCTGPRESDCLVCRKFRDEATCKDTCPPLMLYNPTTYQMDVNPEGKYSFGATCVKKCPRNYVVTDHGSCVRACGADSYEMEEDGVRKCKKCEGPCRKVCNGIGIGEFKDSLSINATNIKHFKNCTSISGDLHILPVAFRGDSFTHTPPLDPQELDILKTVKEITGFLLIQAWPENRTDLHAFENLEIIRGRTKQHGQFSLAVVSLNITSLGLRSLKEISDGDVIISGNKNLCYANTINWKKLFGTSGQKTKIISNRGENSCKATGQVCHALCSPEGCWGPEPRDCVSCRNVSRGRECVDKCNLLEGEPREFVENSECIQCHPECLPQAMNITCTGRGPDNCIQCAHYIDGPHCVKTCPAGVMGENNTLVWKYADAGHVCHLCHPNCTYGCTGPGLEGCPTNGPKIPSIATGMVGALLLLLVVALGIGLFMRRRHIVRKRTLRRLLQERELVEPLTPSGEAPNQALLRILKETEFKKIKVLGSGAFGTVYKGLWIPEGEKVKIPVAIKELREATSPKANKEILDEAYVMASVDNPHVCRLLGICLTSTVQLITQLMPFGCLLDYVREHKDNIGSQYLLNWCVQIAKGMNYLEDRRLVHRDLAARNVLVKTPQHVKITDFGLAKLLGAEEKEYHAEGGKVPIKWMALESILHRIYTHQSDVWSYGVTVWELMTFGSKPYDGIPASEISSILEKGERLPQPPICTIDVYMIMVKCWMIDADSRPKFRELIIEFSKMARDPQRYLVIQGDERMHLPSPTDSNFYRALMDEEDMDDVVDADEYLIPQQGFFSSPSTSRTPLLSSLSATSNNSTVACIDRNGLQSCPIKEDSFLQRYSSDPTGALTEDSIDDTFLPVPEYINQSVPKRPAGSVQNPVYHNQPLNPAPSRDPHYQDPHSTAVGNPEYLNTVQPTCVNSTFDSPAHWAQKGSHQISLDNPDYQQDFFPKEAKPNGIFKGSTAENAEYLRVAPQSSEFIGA
Dickkopf-related protein 1 (Homo sapiens), sequence (O94907 whole entry, looked up): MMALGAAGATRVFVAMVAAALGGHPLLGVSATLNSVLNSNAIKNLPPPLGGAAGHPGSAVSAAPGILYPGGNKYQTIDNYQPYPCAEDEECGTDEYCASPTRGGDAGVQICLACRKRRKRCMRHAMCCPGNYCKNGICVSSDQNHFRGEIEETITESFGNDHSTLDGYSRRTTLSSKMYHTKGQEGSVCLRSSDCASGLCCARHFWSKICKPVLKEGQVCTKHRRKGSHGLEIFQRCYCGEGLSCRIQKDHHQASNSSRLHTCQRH

Consider `CC(C)(C)N1C(=O)[C@H]2[C@H]3[C@H](O)[C@H](O)CC(=O)[C@@H]3CC[C@H]2C1=O`, for which the composite z-score is 0.33 in experiment [1]; -0.26 in [5]; -0.204 in experiment [7]; 0.562 in experiment [8]; 0.373 in experiment [9]; -0.147 in experiment [10]. The composite z-score was 0.369 in experiment [11]; -0.227 in [12]; -0.658 in experiment [13]; 0.639 in [15]; 0.239 in [16]; 0.479 in [17]. The values for the composite z-score in [18], in [19] and in experiment [20] were 0.265, 0.711 and 0.156, respectively. The z-score in experiment [2] is -0.128 (inactive); in experiment [3], -0.509 (inactive); in experiment [4], -0.0675 (inactive); in [6] it was -0.561 (inactive); in [14], 0.343 (inactive).

With `CO[C@H]1COC(=O)[C@@H](Cc2ccccc2)NC(=O)[C@@H](C)COC(=O)CCC[C@@H]1C`, the composite z-score in [1] is 0.231; in experiment [5] it was -0.502; in [7] it was -0.185; in experiment [8] it was 0.304; in experiment [9] it was -0.0051; in experiment [10], -0.0152. The composite z-score is -0.0517 in [11]; -0.242 in [12]; -0.539 in experiment [13]; 0.517 in experiment [15]; -0.431 in experiment [16]; 0.304 in experiment [17]. Besides, the composite z-score in experiment [18] turned out to be 0.379; in experiment [19] it was 0.601; in experiment [20] it was 0.296. For the same compound, the z-score was -0.875 (inactive) in experiment [2]; -0.301 (inactive) in [3]; -0.784 (inactive) in experiment [4]; 0.17 (inactive) in experiment [6]; -0.498 (inactive) in experiment [14].

Turning to `CON=CC[C@@H]1C=C[C@H](OC(C)=O)[C@@H](COC(C)=O)O1`, the composite z-score in experiment [1] is 0.0622; in experiment [5] it was 0.172; in experiment [7] it was 0.253; in experiment [8], 0.532; in experiment [9], -0.0592; in experiment [10], -0.184. The composite z-score in experiment [11] is 0.0728; in experiment [12], -0.146; in [13] it was -0.0937; in experiment [15], 0.277; in [16], 0.184; in [17], 0.393. The composite z-score in experiment [18] turned out to be 0.727; in experiment [19], 0.531; in [20], 1.68. Also, the z-score in [2] was 0.586 (inactive); in experiment [3], 0.141 (inactive); in experiment [4], 0.35 (inactive); in experiment [6], -0.0614 (inactive); in experiment [14], 0.079 (inactive).

Regarding `Cc1cc2c(nc1C)CCCN2CC(O)CN1CCCc2nc(C)c(C)cc21`, the composite z-score in experiment [1] was 0.692; in experiment [5], 1.89; in experiment [7], 0.256; in [8], 0.256; in [9], 0.625; in experiment [10], -0.002. For the same compound, the composite z-score in experiment [11] came out at 0.264; in experiment [12], 0.125; in experiment [13], 0.258; in [15], 0.92; in experiment [16] it was 0.388; in experiment [17] it was 0.36. Moreover, the composite z-score in [18] amounted to 0.552; in experiment [19], 0.536; in experiment [20], 1.17. Besides, the z-score is 0.623 (inactive) in experiment [2]; 0.73 (inactive) in experiment [3]; -0.238 (inactive) in [4]; -0.605 (inactive) in [6]; -0.153 (inactive) in experiment [14].

As for `CO[C@H]1COC(=O)[C@@H]2CCCN2C(=O)CC=C[C@@H](C)[C@H](OC)COC(=O)[C@@H](OCc2ccccc2)C=C[C@@H]1C`, the composite z-score in experiment [1] is 1.3; in [5], -1.13; in experiment [7], -0.155; in experiment [8], 1.08; in experiment [9], -0.203; in experiment [10], 0.0564. Besides, the composite z-score was 0.695 in experiment [11]; -0.665 in experiment [12]; -1.24 in experiment [13]; 0.163 in [15]; 0.484 in [16]; 0.547 in experiment [17]. Moreover, the composite z-score in [18] turned out to be 0.907; in experiment [19], 1.75; in experiment [20], 1.58. Further, the z-score is 0.14 (inactive) in experiment [2]; -0.826 (inactive) in [3]; 0.087 (inactive) in experiment [4]; 0.279 (inactive) in experiment [6]; -1.63 (inactive) in [14].

For the origin of these results see PubChem BioAssay.
